Data published in PMC6919601, “Identification of Plasmodium dipeptidyl aminopeptidase allosteric inhibitors by high throughput screening” (PLoS ONE, 2019).
Screen size: about 110,000 compounds; about 230 (0.21%) showed an effect of 50% or more. The entries come from a sample that favours strong results as a whole.

Biological target: DPAP1 (Plasmodium falciparum, UniProt Q8IIJ9)
Test: primary screen, percent inhibition; read by cleavage of a fluorogenic dipeptide substrate; higher = more effect of the substance
Set-up: species or system P. falciparum D10 trophozoite lysates; single well
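Note: 30 min substrate incubation versus DMSO and 10 µM JCP410 controls.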

DPAP1, sequence (Q8IIJ9 whole entry, looked up): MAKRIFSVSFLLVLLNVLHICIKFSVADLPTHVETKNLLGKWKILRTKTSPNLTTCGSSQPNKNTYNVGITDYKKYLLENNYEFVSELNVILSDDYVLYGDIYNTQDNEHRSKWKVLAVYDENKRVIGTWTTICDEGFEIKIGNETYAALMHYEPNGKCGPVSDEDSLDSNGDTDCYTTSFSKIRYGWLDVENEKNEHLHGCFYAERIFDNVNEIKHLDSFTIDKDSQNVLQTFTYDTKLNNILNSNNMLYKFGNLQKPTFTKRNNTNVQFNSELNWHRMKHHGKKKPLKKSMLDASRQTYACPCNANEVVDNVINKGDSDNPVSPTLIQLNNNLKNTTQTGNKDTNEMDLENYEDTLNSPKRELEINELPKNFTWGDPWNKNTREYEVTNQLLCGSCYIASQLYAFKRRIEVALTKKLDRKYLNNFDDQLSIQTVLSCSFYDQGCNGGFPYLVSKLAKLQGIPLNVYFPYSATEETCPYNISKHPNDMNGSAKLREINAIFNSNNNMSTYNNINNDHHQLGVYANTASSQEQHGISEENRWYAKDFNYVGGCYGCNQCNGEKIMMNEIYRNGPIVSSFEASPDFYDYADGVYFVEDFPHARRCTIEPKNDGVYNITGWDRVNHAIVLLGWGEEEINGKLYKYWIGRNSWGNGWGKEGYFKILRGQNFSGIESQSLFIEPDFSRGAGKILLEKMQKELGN

Row | Compound | % Inhibition @ 10 uM
1 | COc1ccc2c(c1)cc1c(=O)n(CC(=O)NCc3cccc(OC)c3OC)nc(C)n12 | 99.1%
2 | CCn1c2ccccc2c2nnc(S)nc21 | 38%
3 | Cc1nsc2ccc3sccc3c12 | 1.72%
4 | CC1CCCCC1NC(=O)c1cnn2c(C(F)(F)F)cc(-c3cccs3)nc12 (centres unmarked) | 4.36%
5 | COc1cc(C2CC(=O)N3CN(Cc4ccccc4)CSC3=C2C#N)cc(Br)c1O (centres unmarked) | 57%
6 | COc1ccc(-c2noc(CCC(=O)NCc3ccc(F)cc3Cl)n2)cc1 | 60.3%
7 | Cc1nc(SCC(N)=O)c(C#N)c(C)c1C | -0.239%
8 | CC(C)(C)c1ccc(C(CC(=O)O)NS(=O)(=O)Cc2ccccc2)cc1 (centres unmarked) | 2.72%
9 | O=C(CC1SC(=O)N(Cc2cccc3ccccc23)C1=O)Nc1nccs1 (centres unmarked) | -2.82%
10 | Cc1ccc(S(=O)(=O)N(CC(=O)NC2CC3CCC2C3)c2ccc(Cl)cc2)cc1 (centres unmarked) | -0.695%
11 | OC1(c2ccc(Br)cc2)CCN(Cc2cccc(Cl)c2)CC1 | -3.6%
12 | Cc1ccccc1OCC(O)CN1CCN(CC(O)COc2ccccc2C)CC1 (centres unmarked) | -0.053%
13 | CCc1nc(N)c(C#N)c(-c2ccc(Br)s2)c1C | -3.13%
14 | O=C(CSc1ccc(-c2cccs2)nn1)N1CCOCC1 | 5.85%
15 | CCc1nnc(NC(=O)c2sc3nc(-c4cccs4)cc(C(F)(F)F)c3c2N)s1 | 0.487%
16 | Cc1ccc(C)n1-c1nnc(N2CCC(C(=O)NCCc3ccc(Cl)cc3)CC2)s1 | -4.04%
17 | CCc1c(C#N)c(SC)nc(C)c1C(=O)Nc1ccccc1 | 1.43%
18 | CCOC(=O)N1CCN(C(=O)Cc2c(C(=O)O)n(C)c3ccccc23)CC1 | 2.84%
19 | N#Cc1c(C(F)(F)F)cc(-c2cccs2)nc1SCC(=O)Nc1nccs1 | 0.121%
20 | CCOC(=O)c1c(C)nc(S)c(C#N)c1-c1ccccc1 | 57.1%
21 | COc1ccc2c(COc3ccc4c(=O)c(-c5ccccc5)coc4c3)cc(=O)oc2c1 | -2.91%
22 | N#CC1=C2SCN(C3CCCC3)CN2C(=O)CC1c1ccc(Cl)cc1 (centres unmarked) | 55.3%
23 | CCN(CC)CCCNc1cnnc2c(Cl)cccc12 | -4.4%
24 | Cc1nn(-c2ccccc2)c2sc(-c3nnc(S)o3)cc12 | 64.9%
25 | CC(C)CC(NC(=O)N1CCC(N2CCCCC2)CC1)C(=O)NCC#N (centres unmarked) | -0.972%
26 | Cc1c(C(=O)Nc2nc3c(s2)CCCC3)oc2ccccc12 | -2.85%
27 | C=C(C)CSc1nc(N)c2c3c(sc2n1)CCC3 | 4.37%
28 | CCC1(C)CC(=O)c2c(ccc3oc(C(=O)NCc4ccco4)c(C)c23)O1 (centres unmarked) | -2.17%
29 | CCCCN(C)CCNC(=O)c1cc2cc3cc(OC)ccc3nc2s1 | 83.9%
